# Publication PMC5540273 (PLoS ONE, 2017)
# Experiments:
# PRKR = system: T1, PRKR
# T1 construct: gene EIF2AK2
# [1] = system: T2, RSK1(Kin.Dom.2-C-terminal)
# T2 construct: gene RPS6KA1
# [2] = system: T3, RSK2(Kin.Dom.1-N-terminal)
# T3 construct: gene RPS6KA3
# [3] = system: T4, RSK2(Kin.Dom.2-C-terminal)
# T4 construct: gene RPS6KA3
# [4] = system: T5, RSK3(Kin.Dom.2-C-terminal)
# T5 construct: gene RPS6KA2
# 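Note: kd values determined as follow-up on hits from a single-replicate KINOMEscan panel screen.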
structure (smiles),measurement,setting,value
CCC(=O)c1c(-c2ccccc2)c2cc(Cl)ccc2c(=O)n1Cc1cc(S(C)(=O)=O)n(CC(N)=O)n1,Kd,PRKCH,> 10000 nM
COc1cccc(C2=C(Nc3cccc(C(=O)O)c3)C(=O)NC2=O)c1 [SB-390770],Kd,PRKCI,> 10000 nM
Cc1cccc(-c2nc(Nc3ccc4c(cnn4C)c3)c3ccccc3n2)n1 [GW876731],Kd,PRKD1,7.2 nM
same,Kd,PRKD2,12 nM
same,Kd,PRKD3,13 nM
Cc1cc(Nc2nc(-c3cccc(C)n3)nc3ccccc23)ccn1 [GW872411],Kd,PRKD1,6.1 nM
same,Kd,PRKD2,9.4 nM
O=C1NC(=O)C(c2ccccc2)=C1Nc1cccc(O)c1 [SB-390534],Kd,PRKR,> 10000 nM
C[C@@H]1CC[C@H](C(=O)NC2CCCCC2)CN1c1cc(-c2ccc3c(N)n[nH]c3c2)nc(N)n1 [GSK2291363],Kd,PRKX,460 nM
same,Kd,RIOK1,210 nM
same,Kd,RIOK3,150 nM
same,Kd,ROCK1,210 nM
same,Kd,ROCK2,150 nM
Cc1ccc(Oc2ccc(Nc3ncnc4cc[nH]c34)cc2C)cn1,Kd,RIOK1,> 10000 nM
CCc1nc(-c2cccc(C)c2)c(-c2ccncc2)s1,Kd,[1],250 nM
COc1cc(Nc2ccnc3ccc(C(F)(F)F)cc23)cc(OC)c1OC [GW577382],Kd,[2],> 10000 nM
Nc1nc(-c2ccccc2F)c(-c2ccnc3ccccc23)s1 [GW560459],Kd,[3],790 nM
O=C(Nc1ccc2c(c1)OCO2)NC1CCN(c2ccnc(NCc3ccc(F)cc3)n2)CC1 [GSK1379859],Kd,[3],> 10000 nM
CC(C)(C)c1ccc(C(=O)Nc2cn3cc(-c4ccccc4)ccc3n2)cc1,Kd,[4],> 10000 nM
Cl.NS(=O)(=O)c1cccc(Nc2cc(-c3ccc(F)cc3)n[nH]2)c1 [GW824645],Kd,SGK2,> 10000 nM
COc1cc2ncn(-c3cc(OCc4ccncc4Br)c(C(N)=O)s3)c2cc1OC [GW854278],Kd,SLK,680 nM
COc1ccc(CNC(=O)NC2CCN(c3ccnc(Nc4ccc(F)cc4)n3)C2)cc1 (stereo not shown) [GSK1379706],Kd,SRPK2,> 10000 nM
